Bioassay records from PubChem.
Compounds with a hit are over-represented: about 0.28% of the library has one in this group of screens.
mcGAS lum – inhibitors of mouse cGAS; Q8C6L5; recombinant cGAS, Kinase-Glo ATP depletion luminescence; actives 0.15% (n = 160,000); inhibition, % at 12.5 µM; AID 1259399;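 also: 0% = negative control wells and 100% = reference inhibitor with no enzyme activity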
NPYLR7 ag – mosquito NPYLR7 agonism; HEK293T NPYLR7/Galpha15, GCaMP6s calcium fluorescence; actives 0.15% (n = 270,000); AID 1259423; activation, % at 10 µM; in the data active = activation above about 40%;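 also: 0% = vehicle and 100% = reference agonist at the receptor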
hcGAS inh – human cGAS inhibition; inhibition, % at 12.5 µM; recombinant h-cGAS, ATP depletion, Kinase-Glo luminescence; actives 0.081% (n = 290,000);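 also: 0% = vehicle reaction and 100% = reaction without DNA for no activity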
Target sequence (Q8N884 whole entry, looked up): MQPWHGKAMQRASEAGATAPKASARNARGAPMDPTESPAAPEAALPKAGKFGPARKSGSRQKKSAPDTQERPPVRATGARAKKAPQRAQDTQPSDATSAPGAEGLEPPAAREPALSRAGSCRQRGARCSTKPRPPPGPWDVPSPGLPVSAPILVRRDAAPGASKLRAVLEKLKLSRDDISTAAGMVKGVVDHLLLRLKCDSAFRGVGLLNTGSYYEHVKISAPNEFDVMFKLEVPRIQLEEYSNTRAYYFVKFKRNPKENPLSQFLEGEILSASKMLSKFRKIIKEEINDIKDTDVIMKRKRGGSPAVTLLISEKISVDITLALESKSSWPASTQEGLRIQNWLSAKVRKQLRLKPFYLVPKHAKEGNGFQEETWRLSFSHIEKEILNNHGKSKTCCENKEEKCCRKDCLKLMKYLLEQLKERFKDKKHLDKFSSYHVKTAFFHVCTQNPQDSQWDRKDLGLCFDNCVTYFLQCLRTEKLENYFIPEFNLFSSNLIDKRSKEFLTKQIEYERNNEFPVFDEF
Active calls of the source: *; . = no result shown; ! = not confirmed by another sample. Rule as the data show it, unless noted: active = inhibition above about 40%; inactive = the rest.

SMILES	mcGAS lum	NPYLR7 ag	hcGAS inh
Cc1cccc(Cn2ccnc2CN(CC(C)C)C(=O)c2ccc(Cl)cc2)c1	-5	25	-8
OCC1(Cc2ccc(Cl)cc2)CCN(Cc2cccc3c2OCO3)CC1	.	.	-5
CCOC(=O)N1CCC(NS(=O)(=O)CCCOc2ccc3c(c2)OCO3)CC1	-8	7	-6
CCC(=O)Nc1sc2c(c1-c1nc3ccccc3s1)CCN(C(C)=O)C2	.	0	-5
CCOC(=O)C(C#N)=CNc1cnccn1	-4	11	-1
Cc1ccc(C2=NN(C(=O)CN3CCCC3)C(c3ccccc3F)C2)cc1 (stereo not drawn)	-6	-4	-4
Cc1cc(=O)c(C(=O)NCC(C)c2ccccc2)nn1-c1ccccc1 (stereo not drawn)	.	-1	-4
Cc1cccc(NC(=O)c2n[nH]c([N+](=O)[O-])c2Br)c1C	-3	-1	0
CCCCC(CC)CNP1(=O)C=C(c2ccccc2)SC(c2ccccc2)=C1 (stereo not drawn)	.	3	-2
C=CC(=O)N1CCN(c2nc3ccccc3nc2C(=O)OCC)CC1	-4	12	-10
CN1CCC(=C2c3ccccc3Sc3ccccc32)CC1	-5	54*!	-3
CCOc1ccccc1NC(=O)N1CC(=O)N2CCc3c(F)cccc3C2C1 (stereo not drawn)	-3	10	0
C=C(C)Cn1c(=O)c2c(nc3n(-c4ccccc4O)c(C)c(C)n23)n(C)c1=O	-5	4	5
Cc1cc(O)c(CN2CCN(CCO)CC2)c2c1C(=O)/C(=C/c1ccc(F)cc1)O2	-7	15	-7
CCN(CC)CCCNC(CC(=O)Nc1ccc(N=Nc2ccccc2)cc1)C(=O)O (stereo not drawn)	-10	22	-5
CC(C)Nc1ccc(NS(=O)(=O)NCc2ccccc2)cn1	.	63*	-8
c1ccc(C2=Nc3ncnn3C(c3ccccc3)C2)cc1 (stereo not drawn)	1	1	5
N#CC(C#N)=CC(=N)C(C#N)c1cc(O)c(O)c(O)c1 (stereo not drawn)	51*	7	12
CCOc1ccc(NC(C)=O)cc1	.	71*!	-4
CC(C)C(=O)Nc1sc2c(c1-c1nc3ccccc3s1)CCN(C(C)C)C2	90*	66*	78*
Cc1cc(C)nc(SCc2cc(=O)n3[nH]c(C)c(-c4ccccc4)c3n2)n1	.	-3	-11
O=C(O)CN1C(=O)/C(=C\c2ccc(O)cc2)SC1=S	.	59*	-5
CC(=O)CCC(=O)N1CCC(CCn2c(C)cnc2C2CCOCC2)CC1	-3	.	0
COc1cccc(CN2C(=O)c3cccc(N)c3C2=O)c1	.	43*	-8
Cc1ccccc1-n1c(Cc2ccccc2)nnc1SCCCCC(=O)N1CCN(C(=O)Cc2ccc(F)cc2)C(C)C1 (stereo not drawn)	-5	.	-5
SMILES	mcGAS lum	NPYLR7 ag	hcGAS inh
COc1cccc(CN2C(=O)COCc3cc(-c4cncnc4)ccc32)c1	.	4	4
O=C(COc1ccc(Cl)cc1)NCc1ccccc1CN1CCOCC1	.	3	-8
N#Cc1c(N)oc2c3c(c(O)cc12)C(=O)c1ccccc1C3=O	.	2	48*
O=C1c2ccc(-c3nc4ccccc4c(=O)o3)cc2C(=O)N1c1nc2ccccc2s1	45*	-8	33
COC(=O)c1c(C)c2c(c(C)c1O)OC(=O)c1c(C)c(Cl)c(O)c(Cl)c1O2	-2	-1	22
COC(=O)Cn1c(=O)c2c(nc3n2CCCN3c2ccc(Cl)cc2)n(C)c1=O	-6	.	-3
COc1ccc(-n2ccnc2-c2ccc(C#CC(C)(C)O)cc2)cn1	.	57*	-8
Cc1ccc(NC(=O)c2cc3cc([N+](=O)[O-])ccc3oc2=N)cc1	0	-1	0
O=C(NCc1ccc(-c2ccn[nH]2)cc1)N(Cc1cccnc1)C1CC1	3	2	6
CCOc1cc(-c2nn(CN3CCOCC3)c(=S)o2)cc(OCC)c1OCC	.	3	4
CN(C)S(=O)(=O)c1ccc(C(=O)Nc2ccc3c(c2)C(=O)c2ccccc2C3=O)cc1	105*	20	-2
CCCCN(CC(=O)N(CCc1ccc(OC)c(OC)c1)Cc1cccs1)S(=O)(=O)c1ccc(Cl)c([N+](=O)[O-])c1	-6	16	-10
CN(C)CCNC(=O)CC1CSc2nc3c(cnn3-c3cccc(Cl)c3)c(=O)n21 (stereo not drawn)	-8	0	-13
CCN(CC)C(=O)Oc1ccc2c(ccn2Cc2cccc(C)c2)c1NC(=O)c1ccc(Cl)c(Cl)c1	-6	2	-6
CN1C(=O)C2(CCN(c3ncnc4c3CCC4)CC2)c2ccccc21	.	3	-7
CCCCN(Cc1ccccc1F)C(=O)CC1=CCNCC1	.	15	-5
O=C(O)CN1C(=O)C(=C2C(=O)N(CC(=O)O)c3ccccc32)SC1=S	-1	1	-8
CCN(CC)c1ccc2c(-c3ccccc3C(=O)O)c3ccc(=[N+](CC)CC)cc-3oc2c1	-28	44*	-49
O=[N+]([O-])c1ccc2c(c1)S(=O)(=O)C=C2	86*	8	2
COc1ccc2c(c1)CC(CNC(=O)c1cc(C)oc1C)O2 (stereo not drawn)	-6	21	0
CS(=O)(=O)Nc1nc2n(n1)C(c1ccccc1)CC(c1ccc(Cl)cc1)=N2 (stereo not drawn)	.	66*	0
CSc1cccc(-n2nnc(C(=O)OCc3ccccc3F)c2C)c1	0	19	2
COCCOc1ccc(NS(=O)(=O)c2cn(C)c(Cl)n2)cn1	.	99*	-9
CC(=O)N1CCN(CC(=O)N2N=C(c3ccccc3F)CC2c2ccc(Cl)cc2)CC1 (stereo not drawn)	-4	4	-4
O=C1CCCC2Nc3ncnc(Cl)c3OC12 (stereo not drawn)	.	77*	6
SMILES	mcGAS lum	NPYLR7 ag	hcGAS inh
O=C1SC(Nc2ccc(Br)cc2)C(=O)N1c1ccccc1 (stereo not drawn)	-4	85*	-6
c1cncc(NCCNC2CSCCSC2)c1	.	1	-2
Cc1ccc(-n2[nH]c(C(=O)Nc3ccnc4ccnn34)cc2=O)cc1	-7	-1	68*
Cc1ccnc(SCc2cc(=O)c(OC(=O)COc3ccc(F)cc3)co2)n1	-1	-16	1
CCN(CC)CC[n+]1c(C)cc(C=C2Sc3ccccc3N2C)cc1C	.	44*	11
CCOc1ncccc1C(=O)N1CCOC(COCc2ccccc2F)C1 (stereo not drawn)	-4	-5	-4
Cc1ccc(C(=O)C2C(c3ccc(Cl)cc3)NC(=O)NC2(O)C(F)(F)F)cc1 (stereo not drawn)	-7	2	-6
Cc1ccc(OCCNC(=O)N2CCN(S(=O)(=O)c3ccccc3Cl)CC2)c(C)c1	-8	46*	-11
Cc1ccc(NC(=O)N(CC(=O)N(Cc2ccc(F)cc2)Cc2ccc(C)o2)CC2CCCO2)c(C)c1 (stereo not drawn)	-4	-4	89*
CC1=NN(c2cccc(C(=O)O)c2)C(=O)/C1=C\c1ccc(-c2cc([N+](=O)[O-])ccc2O)o1	8	-17	5
COC(=O)/C(C#N)=C/c1c(Oc2ccc(C)cc2)nc2ccccn2c1=O	-8	10	-8
COCCN(Cc1cccc(OC)c1)CC(O)COc1ccc(OC)cc1 (stereo not drawn)	-2	11	-1
